Most compounds without a hit are left out; they make up all but 2.1% or so of the library.
aDG glyco up: alpha-DG glycosylation activation; Pro5-aDG cells, alpha-DG glycosylation AlphaScreen (IIH6); 0% Pro5, 100% B10-LARGE cell signal; activation, % at 10 µM; 0.22% of 360,000 active; AID 624168;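 active = activation of at least 8% versus controls, or a plate z-score of at least 8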;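 note: Pro5 are CHO cells carrying HIG-tagged alpha-DG that lacks glycosylation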
GalR3 antag: antagonists of human GalR3; inhibition, % at 3 µM; HEK293 GalR3-CNG cAMP membrane potential fluorescence; galR3 body fused to GalR1 C-terminus; 0.44% of 360,000 active; O60755; AID 651719;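 active = inhibition above the screen-wide average plus 3 SD, cut at about 13% in these data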;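 note: forskolin and galanin both at EC90 stimulate the cells; cAMP rise reported by CNG channel membrane potential dye signal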
Target sequence (O60755 1-299 limits assumed): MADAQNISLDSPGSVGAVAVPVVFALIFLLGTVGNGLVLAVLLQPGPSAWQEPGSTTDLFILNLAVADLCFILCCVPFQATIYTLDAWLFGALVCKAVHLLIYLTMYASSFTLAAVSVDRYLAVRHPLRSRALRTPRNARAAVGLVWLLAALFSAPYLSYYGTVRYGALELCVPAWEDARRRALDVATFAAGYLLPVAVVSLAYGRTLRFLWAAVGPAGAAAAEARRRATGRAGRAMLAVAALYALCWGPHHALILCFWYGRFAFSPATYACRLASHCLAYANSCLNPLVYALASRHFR
COUP-TFII inh: blocks human COUP-TFII nuclear receptor. P24468. HEK293T NGFI-A luciferase reporter, luminescence. inhibition, % at 8.6 µM. 0.7% of 370,000 active. AID 686940;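 active = inhibition above a per-plate cutoff, mean inhibition of test wells between control levels plus 3 SD, cut at about 38% in these data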;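 note: cells cotransfected with COUP-TFII expression vector driving the NGFI-A reporter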
Target sequence (P24468 whole entry, looked up): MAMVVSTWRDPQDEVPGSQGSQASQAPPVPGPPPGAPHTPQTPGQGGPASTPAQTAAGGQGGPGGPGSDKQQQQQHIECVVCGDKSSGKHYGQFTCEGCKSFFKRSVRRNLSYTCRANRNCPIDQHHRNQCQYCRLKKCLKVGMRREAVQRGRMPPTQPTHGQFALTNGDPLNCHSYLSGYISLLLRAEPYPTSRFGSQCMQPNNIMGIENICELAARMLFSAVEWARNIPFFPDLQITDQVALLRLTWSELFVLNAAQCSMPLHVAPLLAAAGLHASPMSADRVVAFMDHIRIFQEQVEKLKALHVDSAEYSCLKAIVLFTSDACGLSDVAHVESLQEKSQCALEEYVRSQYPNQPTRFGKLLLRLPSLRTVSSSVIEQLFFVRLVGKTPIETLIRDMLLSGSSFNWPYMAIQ
HIV Env fusion: HIV envelope-mediated fusion inhibition. HeLa-JRFL Env/CEM21 cell fusion, luciferase. inhibition, % at 12.3 µM. 1.1% of 360,000 active;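 active = mean replicate inhibition score of at least 50 and every replicate individually at or above 50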
Gli-Sufu antag: blocks Gli-Sufu signaling in a luciferase reporter; 0.74% of 340,000 active; inhibition, % at 5 µM; Sufu-KO-LIGHT fibroblasts, Gli luciferase reporter luminescence; AID 588413;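 active = inhibition above about 55%, limit read from the data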
Gli antag conf: Gli-SUFU antagonism confirmation, single concentration; shares compounds with Gli-Sufu antag; Sufu-KO-LIGHT cells, Gli luciferase reporter, luminescence; inhibition, % at 5 µM; 40% of 2,500 active;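 active = mean inhibition at 5 µM reaching about 45%, limit read from the data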
SufuKO cytotox: cytotoxicity counter-screen for Gli-SUFU antagonists; Sufu-KO-LIGHT cells cytotoxicity, ATP luminescence; cytotoxicity, % at 5 µM; AID 651994; 32% of 2,500 active; shares compounds with Gli-Sufu antag;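 active = mean cytotoxicity at 5 µM above about 25%, limit read from the data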;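 note: cells exposed to compound overnight for roughly 16 to 18 hours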
Wnt3a counter: counter-screen for Gli-SUFU antagonists: Wnt3a reporter inhibition; inhibition, % at 6.25 µM; 20% of 2,500 active; Wnt-LIGHT cells, Wnt3a-driven luciferase reporter, luminescence; shares compounds with Gli-Sufu antag;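 active = mean inhibition above about 25%, limit read from the data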
Each line names hits and unclear results; the compound was inactive in the other large screens (follow-up assays come after a bar, where shown).

CN(CC(=O)NNC(=O)CNC(=O)c1ccccc1F)S(=O)(=O)c1ccc(Cl)cc1	none
C[C@@H]1CN([C@H](C)CO)C(=O)c2cc(C#CC(C)(C)O)cnc2O[C@H]1CN(C)Cc1ccccn1	none (no result: aDG glyco up, GalR3 antag, COUP-TFII inh, Gli-Sufu antag)
C=CCOC(=O)c1[nH]c2c(c1C)C(=O)CC(c1cc(OC)c(OC)c(OC)c1)C2 (stereo not given)	none (no result: GalR3 antag, COUP-TFII inh, HIV Env fusion) | Gli antag conf 61 | SufuKO cytotox inactive | Wnt3a counter inactive
O=C(C[C@@H]1C=C[C@H](NC(=O)C2CC2)[C@@H](CO)O1)Nc1ccccc1	none (no result: aDG glyco up, GalR3 antag, COUP-TFII inh, Gli-Sufu antag)
NC(=S)N/N=C/c1cccc(O)c1O	Gli-Sufu antag 81.7 | Gli antag conf inactive | SufuKO cytotox inactive | Wnt3a counter inactive
C[C@@H]1CCCCO[C@H](CN(C)Cc2ccc3c(c2)OCO3)[C@@H](C)CN([C@H](C)CO)C(=O)c2cc(NC(=O)CCC(F)(F)F)ccc2O1	none (no result: aDG glyco up, GalR3 antag, COUP-TFII inh, Gli-Sufu antag)
Cc1ccc(N/C(N)=N/c2nc(CSc3nnc(C)s3)cc(=O)[nH]2)c(C)c1	none | Gli antag conf 57 | SufuKO cytotox 56 | Wnt3a counter inactive
Cc1ccc(C23CC4CC(CC(NC(=O)NN)(C4)C2)C3)cc1	none | Gli antag conf inactive | SufuKO cytotox inactive | Wnt3a counter inactive
O=C(N/N=C/c1ccccn1)c1[nH]c2ccc([N+](=O)[O-])cc2c1-c1ccccc1	Gli-Sufu antag 56 | Gli antag conf inactive | SufuKO cytotox inactive | Wnt3a counter inactive
COC(=O)[C@H]1[C@H](CO)[C@H]2Cn3c(cccc3=O)[C@H]2N1CC1CCOCC1	none (no result: aDG glyco up, GalR3 antag, COUP-TFII inh, Gli-Sufu antag)
C[C@@H]1CCCCO[C@H](CN(C)C)[C@@H](C)CN([C@H](C)CO)C(=O)c2cc(NS(=O)(=O)c3ccc(Cl)cc3)ccc2O1	none (no result: aDG glyco up, GalR3 antag, COUP-TFII inh, Gli-Sufu antag)
COCCNC(=S)N/N=C(\C)c1ccc(-n2ccnc2)cc1	none
CNc1ccccc1C(C)(C)c1cc(-c2cccc(OC)c2)no1	Gli-Sufu antag 70.9 | Gli antag conf 76.0 | SufuKO cytotox 42.3 | Wnt3a counter inactive
CCOc1ccc(NS(=O)(=O)c2ccc3c(c2)N(C(C)=O)CCS3)cc1	none | Gli antag conf inactive | SufuKO cytotox inactive | Wnt3a counter inactive
Cc1cccnc1CN1CCN(C(=O)CCc2nnc(CCc3ccccc3)o2)CC1	none
COc1cccc(/C=N/Nc2ncnc3c2ncn3Cc2ccccc2)c1O	none | Gli antag conf 78.3 | SufuKO cytotox 31.7 | Wnt3a counter 68.9
COc1cccc(/C=N/NC(=O)c2ccc([N+](=O)[O-])cc2Cl)c1O	Gli-Sufu antag 64 | Gli antag conf inactive | SufuKO cytotox inactive | Wnt3a counter inactive
COc1ccc(NC(=O)N(C)C[C@@H]2Oc3ncc(-c4cccnc4)cc3C(=O)N([C@H](C)CO)C[C@H]2C)cc1	none (no result: aDG glyco up, GalR3 antag, COUP-TFII inh, Gli-Sufu antag)
CC(C)=CCN1CCN(Cc2cccn2-c2ncccn2)CC1CCO (stereo not given)	none | Gli antag conf inactive | SufuKO cytotox inactive | Wnt3a counter inactive
COc1ccc(NS(=O)(=O)c2cccc(C(=O)NC3CCN(Cc4ccccc4)CC3)c2)cc1	Gli-Sufu antag 57 | Gli antag conf inactive | SufuKO cytotox inactive | Wnt3a counter inactive
Cc1ccc(C2C(C#N)=C(N)N(c3cccnc3)C3=C2C(=O)CCC3)s1 (stereo not given)	Gli-Sufu antag 60 | Gli antag conf inactive | SufuKO cytotox inactive | Wnt3a counter inactive
COc1ccc(-c2coc3c(C(=O)NCCN4CCOCC4)cccc23)c(C)c1	none (no result: Gli-Sufu antag)
CCC(=O)N(C)C[C@H]1Oc2cc(C#Cc3ccccc3)ccc2S(=O)(=O)N([C@@H](C)CO)C[C@@H]1C	none (no result: aDG glyco up, GalR3 antag, COUP-TFII inh, Gli-Sufu antag)
O=C(NC1CCCc2ccccc21)c1cn2ccccc2n1 (stereo not given)	none
CCCCOc1ccc(C(=O)NCCCC(=O)N2CCCCC2)cc1	Gli-Sufu antag 68.0 | Gli antag conf inactive | SufuKO cytotox inactive | Wnt3a counter inactive
CCOc1ccc2[nH]c3c(N4CCN(C(=O)c5ccco5)CC4)ncnc3c2c1	Gli-Sufu antag 59.6 | Gli antag conf 49.8 | SufuKO cytotox inactive | Wnt3a counter inactive
COC(=O)C[C@@H]1CC[C@@H]2[C@@H](COc3ccc(NC(=O)NC(C)C)cc3C(=O)N2C)O1	none (no result: aDG glyco up, GalR3 antag, COUP-TFII inh, Gli-Sufu antag)
Cc1noc(C)c1S(=O)(=O)Nc1ccc2c(c1)C(=O)N([C@@H](C)CO)C[C@H](C)[C@@H](CN(C)S(=O)(=O)c1ccc(Cl)cc1)OCCCC[C@@H](C)O2	none (no result: aDG glyco up, GalR3 antag, COUP-TFII inh, Gli-Sufu antag)
COc1cc(C(=O)N(C)CC2CCN(CCc3cccc(C(F)(F)F)c3)CC2)ccc1C	Gli-Sufu antag 58 | Gli antag conf inactive | SufuKO cytotox inactive | Wnt3a counter inactive
Cc1cc2[nH]c(=S)[nH]c2cc1C	none
O=C(CSc1ncnc2ccccc12)Nc1ccc2c(c1)OCCO2	none
COc1ccc(CN(CCC(c2ccccc2)c2ccc(OC(C)C)cc2)C(=O)CCl)cc1OC (stereo not given)	none (no result: HIV Env fusion)
O=C1c2ccccc2NC(c2cccc(F)c2)N1Cc1ccco1 (stereo not given)	Gli-Sufu antag 65 (no result: HIV Env fusion) | Gli antag conf inactive | SufuKO cytotox inactive | Wnt3a counter inactive
O=C(c1ccc(Br)cc1)c1cc([N+](=O)[O-])ccc1N1CCCCC1	none | Gli antag conf 60 | SufuKO cytotox 60 | Wnt3a counter inactive
CCOC(=O)CNC(=O)CSc1nc(-c2ccccc2)ns1	Gli-Sufu antag 61.8 | Gli antag conf inactive | SufuKO cytotox inactive | Wnt3a counter inactive
COc1ccc(OCC(=O)N2CCN(c3nnc(-c4ccccc4)c4ccccc34)CC2)cc1	none
CN(C)c1ccc(NC(=O)CN2CCC(N3CCCCC3)CC2)cc1	none | Gli antag conf inactive | SufuKO cytotox inactive | Wnt3a counter inactive
COc1ccc(C)cc1-n1nnnc1SCn1nnc2ccccc2c1=O	HIV Env fusion inconclusive, Gli-Sufu antag 57.5 | Gli antag conf 64.3 | SufuKO cytotox 30.7 | Wnt3a counter 31.7
Cc1cc(C)cc(-n2ccn(CC(=O)NCCc3ccccc3)c(=O)c2=O)c1	none | Gli antag conf inactive | SufuKO cytotox inactive | Wnt3a counter inactive
CCCN(C)C[C@H]1OCCCC[C@@H](C)Oc2ccc(NC(=O)c3ccccc3)cc2C(=O)N([C@@H](C)CO)C[C@H]1C	none (no result: aDG glyco up, GalR3 antag, COUP-TFII inh, Gli-Sufu antag)
Cc1ccc(NC(C)c2cc(Cl)ccc2O)cc1 (stereo not given)	none
COCCNC(=O)C1Cc2c(ccc3ccccc23)O1 (stereo not given)	none
Cc1cc(C)nc(NN2C(=O)/C(=C/c3ccc(O)cc3)SC2=S)n1	Gli-Sufu antag 56 (no result: GalR3 antag, COUP-TFII inh, HIV Env fusion) | Gli antag conf inactive | SufuKO cytotox inactive | Wnt3a counter inactive
C[C@H]1CCCCO[C@@H](CN(C)CC2CCCCC2)[C@@H](C)CN([C@@H](C)CO)C(=O)c2cc(NC(=O)Nc3ccc(F)cc3)ccc2O1	none (no result: aDG glyco up, GalR3 antag, COUP-TFII inh, Gli-Sufu antag)
COc1cc(C(C#N)N2CCOCC2)ccc1O (stereo not given)	Gli-Sufu antag 55.4 | Gli antag conf inactive | SufuKO cytotox inactive | Wnt3a counter inactive
